Where “and” joins values, the source holds several entries; their conditions need not be identical. Equal values may be shown once. Among all 5,500 compounds or so, about 2,000 (36%) were called active. Another 18% or so got no clear call; they are omitted. Rule as the data show it: active = normalized growth mostly below about 0.91 (no sharp cut-off); inconclusive = no clear call, values can overlap the other calls; inactive = mostly above about 0.92. This is one part of the list.
Experiment: chemical genetic growth profiling, strain panel (AID 1159580);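 also: tested at 20 µM; growth read once vehicle control cultures reached saturation at 30 °C; 1 = growth at the plate median or of vehicle wells; lower values mean less growth of the strain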
Conditions: S. cerevisiae deletion strains, growth OD

Measured: normalized growth

COC1=CC23CCCN2CCc2cc4c(cc2C3C1O)OCO4 (stereo not drawn)
inactive: locus YAL013W, strain DEP1, stronger effect = lower value 1.01 | locus YAL021C, strain ccr4, stronger effect = lower value 1.02 | locus YAL026C, strain drs2, stronger effect = lower value 1.03 | locus YAL030W, strain snc1, stronger effect = lower value 1.02 | locus YBL061C, strain skt5, stronger effect = lower value 1.03 | locus YBR009C, strain hhf1, stronger effect = lower value 1.04 | locus YBR021W, strain FUR4, stronger effect = lower value 1.01 | locus YBR023C, strain chs3, stronger effect = lower value 1.05 | locus YBR171W, strain sec66, stronger effect = lower value 1.06 | locus YBR229C, strain ROT2, stronger effect = lower value 1.01 | locus YBR231C, strain swc5, stronger effect = lower value 1.02 | locus YBR279W, strain paf1, stronger effect = lower value 1.03 | locus YCL011C, strain gbp2, stronger effect = lower value 1.02 | locus YCL016C, strain dcc1, stronger effect = lower value 1.03 | locus YCL029C, strain bik1, stronger effect = lower value 1.01 | locus YCL061C, strain MRC1, stronger effect = lower value 1.03 | locus YCL069W, strain vba3, stronger effect = lower value 1.02 | locus YCR088W, strain abp1, stronger effect = lower value 1.03 | locus YDL005C, strain med2, stronger effect = lower value 1.02 | locus YDL035C, strain GPR1, stronger effect = lower value 0.995 | locus YDL040C, strain nat1, stronger effect = lower value 1.02 | locus YDL074C, strain BRE1, stronger effect = lower value 1.04 | locus YDL101C, strain DUN1, stronger effect = lower value 1 | locus YDL185W, strain tfp1, stronger effect = lower value 1.01 | locus YDL192W, strain arf1, stronger effect = lower value 1 | locus YDR001C, strain nth1, stronger effect = lower value 1.02 | locus YDR069C, strain doa4, stronger effect = lower value 1.04 | locus YDR101C, strain arx1, stronger effect = lower value 1.01 | locus YDR137W, strain rgp1, stronger effect = lower value 1.05 | locus YDR150W, strain NUM1, stronger effect = lower value 1.01 | locus YDR159W, strain sac3, stronger effect = lower value 1.04 | locus YDR162C, strain NBP2, stronger effect = lower value 1.01 | locus YDR195W, strain ref2 1.01 | locus YDR297W, strain sur2, stronger effect = lower value 1.02 | locus YDR318W, strain mcm21, stronger effect = lower value 0.987 | locus YDR334W, strain swr1, stronger effect = lower value 1.03 | locus YDR335W, strain msn5, stronger effect = lower value 1.03 | locus YDR388W, stronger effect = lower value 1.01 | locus YDR392W, strain spt3, stronger effect = lower value 0.971 | locus YDR502C, strain sam2, stronger effect = lower value 0.995 | locus YEL003W, strain gim4, stronger effect = lower value 1.02 | locus YEL037C, strain rad23, stronger effect = lower value 1.02 | locus YEL061C, strain CIN8 (second series), stronger effect = lower value 1.02 | locus YEL061C, strain CIN8, stronger effect = lower value 1.01 | locus YER015W, strain faa2, stronger effect = lower value 1.02 | locus YER016W, strain bim1, stronger effect = lower value 1.02 | locus YER110C, stronger effect = lower value 1.01 | locus YER111C, strain swi4, stronger effect = lower value 1.03 | locus YER155C, strain BEM2 (second series), stronger effect = lower value 1.04 | locus YER155C, strain BEM2, stronger effect = lower value 1 | locus YER167W, strain BCK2, stronger effect = lower value 1 | locus YFR010W, strain ubp6, stronger effect = lower value 1.03 | locus YGL078C, strain dbp3, stronger effect = lower value 0.997 | locus YGL086W, strain mad1, stronger effect = lower value 1.03 | locus YGL167C, strain pmr1, stronger effect = lower value 1.03 | locus YGL173C, strain kem1, stronger effect = lower value 1.04 | locus YGL227W, strain vid30, stronger effect = lower value 1.02 | locus YGL240W, strain doc1, stronger effect = lower value 1.04 | locus YGL248W, strain PDE1, stronger effect = lower value 0.988 | locus YGL253W, strain hxk2, stronger effect = lower value 1.03 | locus YGR078C, strain PAC10, stronger effect = lower value 1 | locus YGR135W, strain pre9, stronger effect = lower value 0.986 | locus YGR229C, strain SMI1, stronger effect = lower value 1 | locus YGR252W, strain gcn5, stronger effect = lower value 0.952 | locus YHR013C, strain ard1, stronger effect = lower value 1.04 | locus YHR027C, strain rpn1, stronger effect = lower value 1.06 | locus YHR030C, strain SLT2, stronger effect = lower value 1.01 and 0.963 | locus YHR079C, strain IRE1 (second series), stronger effect = lower value 1.01 | locus YHR079C, strain IRE1, stronger effect = lower value 0.967 | locus YHR094C, strain hxt1, stronger effect = lower value 1.01 | locus YHR129C, strain ARP1, stronger effect = lower value 1.01 | locus YHR142W, strain chs7, stronger effect = lower value 1.05 | locus YHR200W, strain rpn10, stronger effect = lower value 1.01 | locus YIL066C, strain RNR3, stronger effect = lower value 1.01 | locus YIL073C, strain SPO22, stronger effect = lower value 1.04 | locus YIL125W, strain kgd1, stronger effect = lower value 1.01 | locus YIR030C, strain dcg1, stronger effect = lower value 1.01 | locus YJL092W, strain hpr5, stronger effect = lower value 1.02 | locus YJL095W, strain BCK1 (second series), stronger effect = lower value 1.02 | locus YJL095W, strain BCK1, stronger effect = lower value 0.983 and 0.975 | locus YJL115W, strain asf1, stronger effect = lower value 1.01 | locus YJL129C, strain trk1, stronger effect = lower value 1.03 | locus YJL134W, strain LCB3, stronger effect = lower value 1.01 | locus YJL154C, strain vps35, stronger effect = lower value 1.02 | locus YJL164C, strain tpk1, stronger effect = lower value 1.03 | locus YJL166W, strain qcr8, stronger effect = lower value 1.03 | locus YJL168C, strain set2, stronger effect = lower value 1 | locus YJL187C, strain SWE1 (second series), stronger effect = lower value 1
